# Measured values: the supplement of paper PMC6555819
# Tests used:
# Assay in all cases: PBM binding z-score (relative to random genomic background probes); higher = stronger binding; sequences stand for … in GC…GCGATTGACAGCGTAGAATGAAGG
# [1] = tested on: FXR:RXRa (NR concentration 270 nM, RXRa partner concentration 90 nM)
# In short: (§1)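 Custom Agilent 4×180K protein-binding microarrays carried double-stranded probes, each with a 34-nt variable region. These regions held direct-repeat seeds, single-nucleotide variants, half-site ablations and random human genomic background sequences. Ligand-free nuclear receptor dimers were incubated on the arrays for 1 h, antibodies against each partner (one per run) detected binding, and scanned fluorescence was regression-normalized. Binding z-scores take the random background probes as reference.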
# [2] = tested on: LXRa:RXRa (NR concentration 270 nM, RXRa partner concentration 90 nM)
# In short: as §1
# [3] = tested on: LXRa homodimer (NR concentration 270 nM)
# In short: as §1
# [4] = tested on: LXRb:RXRa (NR concentration 270 nM, RXRa partner concentration 90 nM)
# In short: as §1
# [5] = tested on: LXRb homodimer (NR concentration 270 nM)
# In short: as §1
# [6] = tested on: PPARa:RXRa (NR concentration 270 nM, RXRa partner concentration 90 nM)
# In short: as §1
# [7] = tested on: PPARg:RXRa (NR concentration 180 nM, RXRa partner concentration 90 nM)
# In short: as §1
# [8] = tested on: PPARg:RXRa 270nM:90nM, anti-RXR (NR concentration 270 nM, RXRa partner concentration 90 nM)
# In short: as §1
# [9] = tested on: PPARg:RXRa 30nM:10nM, anti-RXR (NR concentration 30 nM, RXRa partner concentration 10 nM)
# In short: as §1
# [10] = tested on: PPARg:RXRa 90nM:30nM, anti-RXR (NR concentration 90 nM, RXRa partner concentration 30 nM)
# In short: as §1
# [11] = tested on: PPARg:RXRa DBDmut IVT, anti-RXR (DBD mutation: RXRa K156A/R161A, NR concentration 270 nM, RXRa partner concentration 90 nM)
# In short: as §1
# [12] = tested on: PPARg:RXRa IVT, anti-PPARg (NR concentration 270 nM, RXRa partner concentration 90 nM)
# In short: as §1
# [13] = tested on: PPARg DBDmut:RXRa IVT, anti-PPARg (DBD mutation: PPARg1 K132A/R137A, NR concentration 270 nM, RXRa partner concentration 90 nM)
# In short: as §1
# [14] = tested on: PPARg DBDmut IVT, anti-PPARg (DBD mutation: PPARg1 K132A/R137A, NR concentration 270 nM)
# In short: as §1
# [15] = tested on: PPARg homodimer (NR concentration 180 nM)
# In short: as §1
# [16] = tested on: PXR:RXRa (NR concentration 270 nM, RXRa partner concentration 90 nM)
# In short: as §1
# [17] = tested on: PXR homodimer (NR concentration 270 nM)
# In short: as §1
# [18] = tested on: RARa:RXR (NR concentration 270 nM, RXRa partner concentration 90 nM)
# In short: as §1
# [19] = tested on: RARa homodimer (NR concentration 270 nM)
# In short: as §1
# [20] = tested on: RARb:RXRa (NR concentration 270 nM, RXRa partner concentration 90 nM)
# In short: as §1
Sequence,PBM binding z-score [1],PBM binding z-score [2],PBM binding z-score [3],PBM binding z-score [4],PBM binding z-score [5],PBM binding z-score [6],PBM binding z-score [7],PBM binding z-score [8],PBM binding z-score [9],PBM binding z-score [10],PBM binding z-score [11],PBM binding z-score [12],PBM binding z-score [13],PBM binding z-score [14],PBM binding z-score [15],PBM binding z-score [16],PBM binding z-score [17],PBM binding z-score [18],PBM binding z-score [19],PBM binding z-score [20]
AGTCAAAGCTCACTAGGTAACGTAAGATTCAGCT,-0.693,-0.67,-0.464,-0.615,-0.437,0.637,0.855,0.165,0.0714,-0.118,1.92,2.79,0.267,-0.313,-0.462,-0.363,-0.294,-0.364,-0.0387,-0.0625
GCGACTGGGGCAAAGCAGGTTACTATAAGGTTGG,0.109,0.31,-0.478,0.342,-0.602,1.4,1.31,1.5,0.185,1.06,4.62,3.88,0.068,-0.036,0.617,0.375,-0.473,0.949,-0.471,0.879
GCTTGTTGATCAAGGTTAAGAAAGACTAAGCTAA,-0.091,0.792,-0.456,0.239,-0.437,1.09,-0.203,0.401,-0.0921,0.472,0.197,0.134,0.234,-0.0505,-0.0187,0.387,-0.694,0.658,0.254,0.66
CCTACTGGACCAAAGGTCATTGATTCCAATGCTC,4.9,5.68,5.86,5.23,2.31,6.24,10.5,9.96,10.5,10.8,3.51,5.62,0.797,0.872,3.81,5.47,3.17,5.95,2.78,4.48
CAGCCTAGGTCAGGGCCAGTAAAGGAGGAACGTT,1.69,0.93,-0.563,0.471,-1.1,2.26,0.751,0.991,-0.53,0.142,1.26,1.51,-1.63,-1.14,0.652,0.328,-0.795,1.08,0.335,3.49
TCTGCTAGATCAGTTGGTCAGCTAACGAGCTGCC,-2.98,-0.794,-1.07,-0.988,-0.764,-0.465,-0.552,0.389,1.24,0.547,0.357,-0.283,-0.43,-0.675,-2.6,-0.872,-1.07,-0.915,-1.97,-0.199
TGAATGAGGTTATACGATCAGGGAACGTTGCAAA,1.76,1.37,-0.238,1.05,-0.18,2.91,1.33,1.79,0.555,1.1,0.677,1.61,0.964,0.564,0.291,0.89,-0.167,1.48,0.115,1.15
GGAACGAGGGCTAGTTGATAGCAGAGTTTGATGG,-0.569,-0.717,-0.679,-0.908,-0.992,-0.745,0.203,-0.227,-0.133,-0.567,0.122,-0.508,-0.313,-0.827,-0.214,-0.534,-0.283,-0.627,-0.525,-0.19
GCGACTGGGGCATCAGGAGGTTACCATAACTTAA,0.0636,0.325,0.0698,0.842,-1.05,1.7,1.35,1.26,0.00065,0.599,3.82,3.59,-0.435,-0.747,0.816,0.63,-0.0464,1.16,-0.466,1.21
ATACCAAGGTGATCATGAGGTCGTTGATACTAAC,1.75,1.61,0.874,1.38,-0.0501,1.89,0.785,0.728,0.266,0.604,0.474,1.5,0.599,0.991,0.68,3.42,1.96,2.22,0.136,1.49
GCAGACACGTGAAACGCAGGTAACTCAGGGTGGC,-0.868,-0.737,-0.81,-0.691,-1.29,-0.718,0.584,-0.446,-0.559,-0.87,-1.12,-0.582,-0.764,-0.343,-2.11,-0.819,-0.73,-0.666,-0.899,-0.551
CAGGCTAGGTCAGGGCCAGTATAGGAGGAACGTT,1.56,0.779,-0.274,0.278,-0.895,2.06,1.39,1.07,-0.194,0.297,1.77,2.27,-0.979,-1.24,0.901,0.235,-0.157,0.946,0.278,3.6
CGAACTAGGTCAAGGACAGAGAATCTCCGCACGC,3.32,1.95,-0.0711,1.25,-0.37,4.47,7.55,6.28,3.62,5.63,8.21,8.28,3.36,1.6,1.59,0.886,-0.0315,1.87,0.29,3.87
TGTCAAAGTTCAAAGTTAACGTAAGTATCCACAC,6.94,6.38,5.46,4.6,2.99,5.59,8.27,7.38,5.04,7.29,0.374,4.24,1.16,1.99,2.65,5.04,4.24,4.46,1.12,5.12
GCTCGGAGGGCAAGGTCAGAGCTTTGTCCGTAGA,2.16,2.05,-0.485,1.26,-1.03,3,1.23,2,-0.62,0.771,0.731,1.11,-2.58,-1.43,2.03,2.07,-0.437,2.52,-0.775,3.76
